Screening results as filed in PubChem.
Rows were chosen to be rich in hits. Some 8% of all compounds tested hit in one or more screens of this group.
LASV entry inh = inhibitors of Lassa virus binding or cell entry; 1.2% of 300,000 active; Lassa virus pseudotype entry inhibition, cell reporter; Potency, µM (series often up to 37.9 µM), hits mostly inhibitors; calls by dose curve; tested in HEK293 cells; further: nearly all actives have a fitted effect of over 50% in size
HCV inhibitor = HCV inhibition. Huh7.5.1 HCVcc-Cre infection, luciferase reporter, 44 h. 3.4% of 340,000 active. Potency, µM (highest dose often 41.8 µM), hits mostly inhibitors; active means well fitted inhibition curve with a large enough effect; inconclusive means small, poorly fitted or top-dose-only effect, or another doubt; inactive means no such curve, though single readings can be large or run the other way
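After 44 h co-culture of compound, cells and HCVcc-Cre (~0.5 moi), substrate is added for 15 min at room temperature and luciferase measured over 15 sec. Cells were seeded at 1,000/well and pre-cultured 4 h.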
FMDV antiviral = antivirals against foot and mouth disease virus. FMDV antiviral cell-based qHTS. Potency, µM (doses to about 57.9 µM), actives largely listed as inhibitors. 1.2% of 410,000 active; calls by dose curve; tested in HEK293T cells; further: read-out not given here; nearly all actives have a fitted effect of over 45% in size
Marburg entry inh = blocks Marburg virus binding to or entry into cells; Potency, µM (top dose mostly 37.8 µM), hits mostly inhibitors; Marburg virus pseudotyped entry inhibition, cell reporter; 1.8% of 300,000 active; calls by dose curve; tested in HEK293 cells
HCMV inh = human cytomegalovirus inhibition; HFF cells, HCMV-luciferase reporter, 72 h; active compounds read low; activity change, negative = inhibition, % at 57.5 µM; 4.5% of 410,000 active; AID 1259415; in the data active means activity change below about -60%; inconclusive means no clear call, values can overlap the other calls; inactive means above about -39%
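Cell-based, HFFs, 1000 cells/well, 16 h 37C; cpds in DMSO + HCMV-luc, MOI 1 PFU/cell; 72 h 37C; OneGlo luminescence after 5 min RT; norm. to buffer vs Salinomycin 10uM.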
SARS PLP yeast = inhibitors of SARS-CoV papain-like protease in yeast. S. cerevisiae expressing SARS-CoV PLpro, growth rescue. Potency, µM (doses to about 32.9 µM), usual class: activators. 0.19% of 330,000 active. AID 485353; calls by dose curve; further: nearly all actives have a fitted effect of over 55% in size
Numbers stand for hits; 0 = inactive; ? = inconclusive; - = not tested or not shown.

SMILES	LASV entry inh	HCV inhibitor	FMDV antiviral	Marburg entry inh	HCMV inh	SARS PLP yeast
Cc1cc(F)ccc1NC(=O)CCS(=O)(=O)c1ccc2c(c1)NC(=O)CO2	0	-	?	-	0	-
O=C1Nc2cccnc2N(C(=O)CCl)c2ccccc21	?	16µM	?	?	?	0
Cc1ccc(Nc2nc(NCCCN3CCOCC3)nc(N)c2[N+](=O)[O-])cc1C	0	0	0	0	0	0
Cc1ccc(-c2nonc2NC(=O)c2ccco2)cc1C	0	-	0	0	0	-
CC(=O)c1cccc(Nc2ccc(-c3ccccc3F)nn2)c1	0	?	0	?	0	0
c1ccc(-c2cc(NCCN3CCCCC3)c3ccccc3n2)cc1	?	?	?	2.82µM	-99.6	0
NNc1ccc(Cc2ccc(Cl)cc2Cl)nn1	0	?	0	?	-69.8	0
CCN1C(=O)NC(c2cccs2)C(C(=O)OC)=C1C (stereo unspecified)	-	-	-	0	-	-
COc1ccc(S(=O)(=O)N2CCN(Cc3c[nH]c4ccccc34)CC2)cc1	0	0	0	0	0	0
C=Cc1cccc(NC(=O)c2ccc(NC(=O)c3ccco3)cc2)c1	-	11µM	0	-	?	0
Cc1ccccc1NC(=O)CSc1nc2ccc(NC(=O)c3ccccc3)cc2s1	0	-	0	0	0	-
Cc1cc(Br)ccc1NC(=S)N1CCOCC1	?	0	0	0	0	0
CCOC(=O)[C@]12Cc3ccccc3[C@H]1N(Cc1ccccc1)C(=O)c1ccccc12	-	0	0	-	0	-
Cn1c(=O)n(C/C=C/c2ccccc2)c(=O)c2c1nc1n2CCCN1c1ccc(F)cc1	?	11µM	?	?	0	0
COc1ccc(N/N=C(\C#N)C(N)=O)cc1	0	0	0	0	0	0
COCC(=O)N1[C@@H]2c3cccc(=O)n3C[C@@H]2[C@@H](CO)[C@@H]1C(=O)NCc1ccccc1F	-	-	-	-	0	-
CC(=O)N1c2ccc(S(=O)(=O)NCCc3cccc(C)c3)cc2CC1C (stereo unspecified)	0	-	0	-	0	-
Cc1sc(NC(=O)c2ccco2)c(CN2CCC(C)CC2)c1C	0	?	0	?	0	0
Cc1ccsc1C(=O)NCc1ccccc1Cl	-	0	0	0	0	0
NNC(=O)c1ccc(N2CCc3ccccc32)c([N+](=O)[O-])c1	0	0	?	?	0	0
CCOc1ccc(Cc2nnc(SCC(=O)Nc3ccccc3)n(N)c2=O)cc1	?	?	0	0	0	0
CCc1ccc(NC(=O)c2ccc(F)c(S(=O)(=O)NC3CCCCCC3)c2)cc1	?	-	0	-	-78.9	-
Cc1cccc(C)c1N(CC(=O)NCc1ccco1)C(=O)CNS(=O)(=O)c1ccc(F)cc1	0	0	0	8.9µM	0	0
COc1ccc(OC)c(NC(=O)C2CCN(c3cc(-c4ccccc4)nc4ncnn34)CC2)c1	0	14.1µM	0	?	?	0
CCCN1C(=O)CC[C@@H](S(=O)(=O)c2ccccc2)[C@@H]1c1ccccc1	-	-	-	-	0	-
SMILES	LASV entry inh	HCV inhibitor	FMDV antiviral	Marburg entry inh	HCMV inh	SARS PLP yeast
CCOc1cc(CNCCCN2CCOCC2)ccc1OCC(=O)Nc1cccc2ccccc12	15µM	14µM	0	?	?	0
C=CCN(c1ccccc1Cl)S(=O)(=O)c1cccc(C(=O)OCC(=O)N(C)C2CCS(=O)(=O)C2)c1 (stereo unspecified)	?	3.5µM	0	?	0	0
CCOc1ccc(Nc2nc3ccccc3n3nnnc23)cc1	-	0	0	-	0	0
O=C(CS(=O)(=O)Cc1ccccc1)Nc1ccccn1	0	0	0	0	-102	0
Cc1cccc(NC(=O)c2ccc(C3SCC(=O)N3CCc3ccccc3)cc2)c1C (stereo unspecified)	?	?	?	?	-72.1	0
CCCN(CCC)CCCNc1ccc(C(=O)Nc2cccc(OC)c2)cc1[N+](=O)[O-]	0	?	0	?	?	0
Fc1cccc(/C=N/Nc2cc(N3CCOCC3)ncn2)c1	?	?	0	?	0	2.8µM
COc1cc(CN(C2CCCCC2)S(=O)(=O)c2ccc(S(=O)(=O)N(C)C3CCCCC3)cc2)cc(OC)c1OC	0	0	0	?	0	0
C=CCn1c(C)cc(C(=O)CSc2nnc(-c3cccc(S(=O)(=O)N(CC)CC)c3)o2)c1C	?	8.9µM	0	0	0	0
COc1ccc(OC)c2sc(NC(=O)C3=COCCO3)nc12	-	11µM	0	-	0	0
COc1cc(C(=O)NCC(c2cccs2)N2CCOCC2)cc(Br)c1OCc1ccccc1 (stereo unspecified)	-	10µM	0	-	0	0
CCc1ccc(/C=N/NC(=O)c2ccccn2)cc1	1.4µM	0	13µM	?	0	0
CCc1ccccc1NC(=O)C(C)n1c(=O)cc(C)c2c(C)nn(-c3ccccc3)c21 (stereo unspecified)	0	-	0	-	0	-
COc1ccc2c3c(n(C)c2c1)[C@H](CO)N(C(=O)c1cccc(F)c1)CC31CN(C(=O)c2cccc(F)c2)C1	-	-	-	-	0	-
Cc1nc2nc(SCC(=O)NC3CCC(C)CC3)nn2c(C)c1Cc1ccccc1 (stereo unspecified)	0	-	0	-	0	-
CC(C)(C)OC(=O)N(Cc1ccccc1)Cc1ccccc1OCc1cccc(NC(=O)c2ccccc2)c1	-	?	0	-	0	-
Cc1c(C(=O)NCC2COc3ccccc3O2)oc2ccc(S(=O)(=O)N3CC(C)CC(C)C3)cc12 (stereo unspecified)	0	?	-	?	0	0
CCc1cccc(CC)c1NC(=O)CCS(=O)(=O)c1ccc(Br)s1	0	-	0	?	0	-
CN(C)c1cccc(C(=O)N/N=C/c2ccoc2)c1	?	0	0	0	0	-
CCS(=O)(=O)NCCNc1ccc([N+](=O)[O-])cc1	0	0	0	?	0	0
Cc1ccc(N2C(=O)CC(NNc3nc4ccccc4s3)C2=O)cc1C (stereo unspecified)	0	0	0	0	-78.6	0
C=CC(=O)Nc1ccc(Nc2nc(NC3CCC(N(C)C)CC3)nc3c2ncn3C(C)C)cc1 (stereo unspecified)	-	1.26µM	0	-	-	0
Cc1cccc(CC(=O)Nc2ccc3nc(N4CCC(C)CC4)cc(C)c3c2)c1	0	-	0	0	0	-
Cc1cc(C)c[n+](CC(=O)c2ccc(-c3ccccc3)cc2)c1	?	?	?	?	-76.5	0
O=C(Nc1ccc(Cl)cc1)c1nc[nH]c1C(=O)N1CCN(c2ccccc2)CC1	-	0	0	-	0	0
O=[N+]([O-])c1cnn(-c2nc(-c3cccs3)cc(C(F)(F)F)n2)c1	0	0	0	0	-99.0	0
CCOC(=O)c1cc(-c2ccccc2)n(-c2cccc(C(=O)Nc3cccc(C(C)=O)c3)c2)c1C	0	-	0	-	0	-
